Source: PubChem BioAssay (NCATS)
Inconclusive results are not listed. Calls of active or inactive are those of the source. The call rests on the fitted dose curve; in most records, active means well fitted curve in the direction sought with a large enough effect; inconclusive means small, poorly fitted or top-dose-only effect, or another doubt; inactive means no such curve, though single readings can be large; an effect the other way counts as inactive or inconclusive. Numbered stars: 1 amine (or outer) side, 2 acyl side, 3 side chain; on linkers, the order of the positions; unused ones are H or OH. Bridge positions count the residues as written; N and C are the ends. Square brackets hold non-standard residues; d marks the D form. Peptide text beside a SMILES is read from it. I, II: the chains in the order shown. Actinocin(9to1) = Cc1c2oc3c(C)ccc(C(=O)[*:1])c3nc-2c(C(=O)[*:2])c(N)c1=O; NMeV = CN[C@H](C(=O)O)C(C)C; Sar = CNCC(=O)O

What was measured:
[1] = Cell Viability - LYMP1-003 - Assay at 40 hr (AID 964); further: nearly all actives have a fitted effect of over 60% in size
Outline: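 This qHTS cytotoxicity screen treats human lymphoblastoid cells (LYMP1-003) with compounds for 40 hr and quantifies cellular ATP via luciferase luminescence.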

[2] = Cell Viability - LYMP2-003 (AID 965);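 further: cells exposed to compounds for 24 h before reading; nearly all actives have a fitted effect of over 50% in size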
Outline: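 Acute cytotoxicity is scored as a concentration-dependent drop in intracellular ATP, measured by luciferase luminescence in human lymphoblastoid cells treated for 24 hours at 37 C. AC50 values derive from Hill-equation modelling.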

[3] = Cell Viability - LYMP2-004 (AID 966); further: nearly all actives have a fitted effect of over 65% in size
Outline: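 Acute toxicity is scored as a concentration-dependent drop in intracellular ATP, quantified by luciferase luminescence, in human lymphoblastoid cells exposed to compound for 24 hr. AC50 derives from Hill-equation modelling.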

[4] = Cell Viability - LYMP2-009 (AID 968);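 further: cells exposed to compound for 24 h at 37 °C; nearly all actives have a fitted effect of over 55% in size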
[5] = Cell Viability - LYMP2-011 (AID 969); further: nearly all actives have a fitted effect of over 60% in size
Outline: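 Acute toxicity is scored as a concentration-dependent drop in intracellular ATP of a human lymphoblastoid line after 24 hr treatment. Values are AC50s modeled with the Hill equation.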

[6] = Cell Viability - LYMP2-015 (AID 971); further: nearly all actives have a fitted effect of over 55% in size
Outline: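 Acute toxicity was scored as a concentration-dependent drop in intracellular ATP in lymphoblastoid cells after 24 hr compound exposure in complete medium. Detection used CellTiter-Glo luciferase luminescence.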

[7] = Cell Viability - LYMP2-017 (AID 972);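 further: cells exposed to compound for 24 hours at 37 °C; nearly all actives have a fitted effect of over 55% in size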
Outline: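 Steps: plate 2500 lymphoblastoid cells per well; incubate 5 hr at 37 C; add compound across a concentration series and incubate 24 hr at 37 C; add CellTiter-Glo and read luminescence after 30 min at room temperature; fit Hill curves for AC50.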

[8] = Cell Viability - LYMP2-019 (AID 973);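 further: cells exposed to compound for 24 h at 37 °C; nearly all actives have a fitted effect of over 55% in size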
Outline: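 Cells plated at 2500/well and allowed 5 hr at 37 C before compound addition. After 24 hr incubation, CellTiter-Glo reagent was added, plates sat 30 min at room temperature, and luminescence was recorded.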

[9] = Cell Viability - LYMP2-021 (AID 974)
Outline: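 Concentration-response cytotoxicity in a human lymphoblastoid line: 24 hr treatment at 37 C in complete culture medium, tetraoctylammonium bromide as positive control, luminescent ATP quantitation as viability measure.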

[10] = Cell Viability - LYMP2-023 (AID 975)
Outline: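 Concentration-dependent drop in intracellular ATP measures acute cytotoxicity in a human lymphoblastoid line treated for 24 hours in complete culture medium. AC50 values are taken from Hill-equation fits of qHTS data.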

Measured: Potency
Potency means the concentration at half of the fitted maximal effect.

COc1cccc2c1C(=O)c1c(O)c3c(c(O)c1C2=O)C[C@@](O)(C(=O)CO)C[C@@H]3O[C@H]1C[C@H](N)[C@H](O)[C@H](C)O1
active: [1] 0.398 µM | [2] 0.501 µM | [3] 0.501 µM | [4] 0.251 µM | [5] 0.251 µM | [6] 0.158 µM | [7] 0.631 µM | [8] 0.631 µM | [9] 0.398 µM | [10] 0.398 µM

O=C(O)CCCCC(=O)O
inactive: all assays above

Cc1c2oc3c(C)ccc(C(=O)N[C@@H]4C(=O)N[C@H](C(C)C)C(=O)N5CCC[C@H]5C(=O)N(C)CC(=O)N(C)[C@@H](C(C)C)C(=O)O[C@@H]4C)c3nc-2c(C(=O)N[C@@H]2C(=O)N[C@H](C(C)C)C(=O)N3CCC[C@H]3C(=O)N(C)CC(=O)N(C)[C@@H](C(C)C)C(=O)O[C@@H]2C)c(N)c1=O (I: T[dV]P[Sar][NMeV] / II: T[dV]P[Sar][NMeV]; ester I:1-I:C, II:1-II:C; linker I:N-II:N via Actinocin(9to1))
active: [1] 0.005 µM | [7] 0.01 µM | [9] 0.0025 µM

CN(C)/N=N/c1nc[nH]c1C(N)=O
inactive: all assays above

CCCCCCc1ccc(O)cc1O
not listed: [1] | [3]
inactive: all other assays above

CC/C(=C(/CC)c1ccc(O)cc1)c1ccc(O)cc1
not listed: [1]
inactive: all other assays above

C[C@]12CC[C@@H]3c4ccc(O)cc4CC[C@H]3[C@@H]1CC[C@@H]2O
inactive: all assays above

CC(O)C(=O)O (stereo not drawn)
inactive: all assays above

COC1=CC(=O)C[C@@H](C)[C@]12Oc1c(Cl)c(OC)cc(OC)c1C2=O
not listed: [1]
inactive: all other assays above

C=C(CC)C(=O)c1ccc(OCC(=O)O)c(Cl)c1Cl
active: [2] 50.1 µM | [4] 50.1 µM | [5] 50.1 µM | [6] 50.1 µM | [7] 50.1 µM | [8] 39.8 µM | [9] 39.8 µM

COc1cccc2c1C(=O)c1c(O)c3c(c(O)c1C2=O)C[C@@](O)(C(C)=O)C[C@@H]3O[C@H]1C[C@H](N)[C@H](O)[C@H](C)O1
active: [1] 0.398 µM | [2] 0.316 µM | [4] 0.251 µM | [7] 0.631 µM | [8] 3.98 µM

CC(=O)O[C@]1(C(C)=O)CC[C@H]2[C@@H]3C[C@H](C)C4=CC(=O)CC[C@]4(C)[C@H]3CC[C@@]21C
active: [3] 31.6 µM | [4] 39.8 µM | [5] 39.8 µM | [6] 39.8 µM | [7] 31.6 µM | [9] 39.8 µM
inactive: [1]

Oc1c(I)cc(Cl)c2cccnc12
active: [1] 39.8 µM

Nc1ccc(C(=O)O)cc1
inactive: all assays above

NC(=NCCCCCCN=C(N)/N=C(\N)Nc1ccc(Cl)cc1)/N=C(\N)Nc1ccc(Cl)cc1
active: [1] 31.6 µM | [4] 50.1 µM | [5] 39.8 µM | [6] 39.8 µM | [7] 39.8 µM | [9] 39.8 µM | [10] 50.1 µM

Oc1ccc(O)cc1
active: [1] 12.6 µM | [2] 39.8 µM | [3] 39.8 µM | [4] 50.1 µM | [5] 39.8 µM | [6] 50.1 µM | [7] 39.8 µM | [9] 50.1 µM
inactive: [10]

O=c1ccc2ccccc2o1
inactive: all assays above

C=CCc1ccc(O)c(OC)c1
inactive: all assays above

CC(=O)Oc1ccc(C(c2ccc(OC(C)=O)cc2)c2ccccn2)cc1
inactive: all assays above

CC(C)(C)CC(C)(C)c1ccc(OCCOCC[N+](C)(C)Cc2ccccc2)cc1
active: [1] 31.6 µM | [2] 39.8 µM | [3] 39.8 µM | [4] 31.6 µM | [5] 31.6 µM | [6] 25.1 µM | [7] 31.6 µM | [8] 39.8 µM | [9] 31.6 µM | [10] 39.8 µM

O=C1OC(c2ccc(O)cc2)(c2ccc(O)cc2)c2ccccc21
inactive: all assays above

Oc1c(Cl)cc(Cl)cc1Sc1cc(Cl)cc(Cl)c1O
active: [1] 39.8 µM | [4] 50.1 µM | [9] 39.8 µM
